Measurements from PubChem BioAssay AID602393 (Broad Institute, 2012).
Screen size: about 350,000 compounds; about 7,000 (2%) were called active. Rule as the data show it: active = activation above about 40%; inconclusive = no clear call, values can overlap the other calls; inactive = below that. Shown is part of a subset that was picked to be rich in actives.

assay: raisers of Bmi1 knock-in reporter signal – mouse ES cells, Bmi1 luciferase knock-in, single point, esBAF inhibitor project, primary screen (AID 602393); conditions: 24 h, at 12.5 µM, active compounds read high, 100% = twice the neutral-well signal;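 also: 0% = median of the plate's neutral control wells and 100% = double that signal; a rise in the Bmi1 reporter signal indicates esBAF inhibition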

Row | Structure (SMILES) | reporter increase
1 | O=C(C1CCCC1)N1[C@H](CO)[C@H]2c3ccccc3N(S(=O)(=O)c3ccccc3)C[C@H]21 | -4.06% (inactive)
2 | CCCCSc1nnc(-c2ccc(C)cc2)o1 | 17.9% (inactive)
3 | N#Cc1ccc(C2N=C(c3ccccc3)NO2)cc1 (stereo not drawn) | 65.2% (active)
4 | COCOc1cc(O)c(C(=O)/C=C/c2ccc(OCOC)c(OCOC)c2)c(OCOC)c1 | 15.9% (inactive)
5 | COc1ccc(/C=C/C(=O)c2c(O)cc(OC)cc2OC)cc1 | 46.9% (active)
6 | O=C(Nc1ccc2c(c1)OCO2)N[C@@H]1CC[C@H](CC(=O)N2CCN(c3ccccc3)CC2)O[C@@H]1CO | -0.613% (inactive)
7 | Cc1ccc(O)c(NC(=O)c2cc(-c3ccco3)on2)c1 | 69.9% (active)
8 | COc1ccc(-c2nc3ccccc3c(=O)n2CCc2ccc(O)cc2)cc1 | 9.53% (inactive)
9 | COCC#Cc1cnc2c(c1)C(=O)N([C@@H](C)CO)C[C@@H](C)[C@H](CN(C)C(=O)Nc1ccccc1OC)O2 | -2.03% (inactive)
10 | COc1ccccc1Cc1nc(-c2ccc(C)cc2)no1 | 46.3% (active)
11 | CN1c2ccc(C#Cc3ccccc3F)cc2[C@@H]2[C@@H](CCN2C(=O)Cc2cccnc2)[C@H]1CO | 1.33% (inactive)
12 | Cc1cc(NC(=O)c2ccc(F)cc2)ccc1NC(=O)c1ccco1 | -3.11% (inactive)
13 | COc1ccc(NC(=O)N(C)C[C@@H]2Oc3ccc(NC(=O)Cn4cnnn4)cc3C(=O)N([C@H](C)CO)C[C@@H]2C)cc1 | 1.18% (inactive)
14 | C[C@H](CO)N1C[C@H](C)[C@H](CN(C)S(C)(=O)=O)Oc2c(NC(=O)Nc3cccc4ccccc34)cccc2C1=O | -0.771% (inactive)
15 | C[C@H]1CN([C@@H](C)CO)C(=O)c2cc(Br)cnc2O[C@@H]1CN(C)C(=O)c1ccccc1 | -3.42% (inactive)
16 | Cn1c(COc2ccc(Cl)cc2)nc2ccccc2c1=O | 12.6% (inactive)
17 | Cn1cnc(S(=O)(=O)N2C[C@@H](O)COC[C@H]3O[C@H](CC(=O)N4CCN(c5ccccc5)CC4)CC[C@@H]32)c1 | 0.849% (inactive)
18 | O=C(N/N=C/c1cccc(Br)c1)c1ccc(N2CCCC2=O)cc1 | 7.79% (inactive)
19 | COc1ccccc1S(=O)(=O)N[C@@H]1CC[C@@H](CCn2cc(C3CCCCC3)nn2)O[C@H]1CO | 4.02% (inactive)
20 | C#CCSc1nnc(-c2sc3ccccc3c2Cl)o1 | 51% (active)
21 | COc1ccc(NC(=O)N(C)C[C@H]2Oc3ccc(NC(=O)Cc4cn(C)c5ccccc45)cc3CC(=O)N([C@@H](C)CO)C[C@H]2C)cc1 | -1.83% (inactive)

Row | Structure (SMILES) | reporter increase
22 | CCCNC(=O)NC[C@H]1[C@H](c2ccc(C3=CCCCC3)cc2)[C@H](CO)N1C(C)=O | -2.67% (inactive)
23 | CC(=O)c1cnc(SCC(=O)O)nc1C | -5.69% (inactive)
24 | CN1CCN(C(=O)C[C@@H]2CC[C@@H]3[C@H](COC[C@@H](O)CN3Cc3cccc(F)c3)O2)CC1 | 0.727% (inactive)
25 | CCc1nc(N2CCN(C(C)=O)CC2)c2c3c(sc2n1)CCCC3 | -4.58% (inactive)
26 | CCn1c(Cc2ccccc2)nnc1SCc1nc2ccccc2c(=O)[nH]1 | -5.17% (inactive)
27 | COCC(=O)Nc1ccc2c(c1)[C@H]1C[C@H](CC(=O)NCc3ccccn3)O[C@H](CO)[C@H]1O2 | 0.452% (inactive)
28 | CC(=O)Nc1ccc(S(=O)(=O)Nc2ccc(N3CCOCC3)c(F)c2)cc1 | 0.869% (inactive)
29 | O=C(NN=Cc1ccc2c(c1)CCC2)c1ccccc1O | 59.3% (active)
30 | N#C[C@H]1[C@@H](c2ccc(C3=CCCCC3)cc2)[C@@H](CO)N1C(=O)NC1CCCCC1 | 7.57% (inactive)
31 | CCNC(=O)C[C@@H]1CC[C@@H]2[C@@H](COc3ccc(NC(=O)c4cccc(C(F)(F)F)c4)cc3C(=O)N2C)O1 | 3.63% (inactive)
32 | CC(C)C(=O)Nc1ccc2c(c1)oc1ccccc12 | 60.1% (active)
33 | Cc1ccc(C(=O)NC(=S)Nc2ccccc2C)cc1 | 69.2% (active)
34 | Nc1c(C(=O)Nc2ccc3c(c2)OCCO3)nnn1Cc1ccccc1 | 62.1% (active)
35 | CSc1ncc(C(=O)NCCCc2ccccc2)c(C)n1 | 5.19% (inactive)
36 | CCOC(=O)c1cc(-c2sc(NC(=O)c3ccccc3)nc2C)n(-c2ccc(Br)cc2)n1 | 50.4% (active)
37 | C[C@H]1CN([C@@H](C)CO)C(=O)c2cc(-c3ccccc3F)cnc2O[C@@H]1CN(C)C(=O)C1CCCCC1 | -0.372% (inactive)
38 | NS(=O)(=O)c1ccc(CCNC(=O)c2ccc(Cl)cc2[N+](=O)[O-])cc1 | 0.338% (inactive)
39 | COc1ccccc1S(=O)(=O)N[C@@H]1C=C[C@H](CC(=O)N2CCOCC2)O[C@@H]1CO | -2.3% (inactive)
40 | O=C(c1cc(COc2ccc(F)c(F)c2)on1)N1CCOCC1 | 37.7% (inactive)
41 | O=C(COC(=O)c1ccc(O)cc1O)NC(=O)c1ccccc1 | -3.35% (inactive)
42 | Cc1nc(-c2ccccc2)sc1-c1nnc(C2CC2)o1 | 76.8% (active)

Row | Structure (SMILES) | reporter increase
43 | Cc1ccn(CCC(=O)N2c3ccccc3CC2C)n1 (stereo not drawn) | 0.95% (inactive)
44 | O=C(NCc1ccc2c(c1)OCO2)c1ccc(Cl)s1 | 16.1% (inactive)
45 | CCOC(OCC)c1ccc(/C=C\c2nccc(N)n2)cc1 | 46.6% (active)
46 | COCCCN1C(=O)c2ccc(C(=O)Nc3ccc(OC)cc3OC)cc2C1=O | -3.26% (inactive)
47 | CC(=O)Nc1ccc(S(=O)(=O)N(C)CC(=O)NCCC2=CCCCC2)cc1 | -5.82% (inactive)
48 | CCC(=O)Nc1ccc2c(c1)C(=O)N(C)[C@@H]1CC[C@@H](CC(=O)N[C@@H](C)c3ccccc3)O[C@@H]1CO2 | -1.27% (inactive)
49 | COC(=O)C[C@H]1CC[C@H](NC(=O)c2ccccc2)[C@@H](CO)O1 | -1.98% (inactive)
50 | C[C@H]1CN([C@@H](C)CO)C(=O)CCCn2cc(nn2)CO[C@H]1CN(C)C(=O)Nc1ccc(F)cc1 | -7.14% (inactive)
51 | Brc1ccc2nc(-c3ccccc3)c(Cc3ccccc3)n2c1 | 18% (inactive)
52 | COCC(=O)Nc1ccc2c(c1)OC[C@H](C)N(C(=O)c1ccccn1)C[C@@H](C)[C@H](OC)CN(C)C2=O | -4.41% (inactive)
53 | COc1cccc(NC(=O)C(=O)c2cn(CC(=O)N3CCOCC3)c3ccccc23)c1 | 20.7% (inactive)
54 | Cn1cnc(S(=O)(=O)N2C[C@@H](O)COC[C@@H]3O[C@H](CC(=O)NCc4ccc(F)cc4)CC[C@H]32)c1 | -4.57% (inactive)
55 | CC1CC(C)CN(CCCNC(=O)c2csc3c2CCCCC3)C1 (stereo not drawn) | -0.645% (inactive)
56 | COc1cccc(C(=O)NNS(=O)(=O)c2ccc(F)cc2)c1 | -2.92% (inactive)
57 | CO[C@@H]1CN(C)C(=O)c2cc(NC(=O)Nc3ccc4c(c3)OCO4)ccc2OC[C@@H](C)NC[C@@H]1C | 73.2% (active)
58 | CC(C)C#Cc1ccc2c(c1)O[C@@H](CN(C)C(=O)C1CC1)[C@H](C)CN([C@H](C)CO)S2(=O)=O | 3.19% (inactive)
59 | COC(=O)c1sc(NC(=O)c2csc3c2CCCC3)nc1C | 52.4% (active)
60 | CS(=O)(=O)Nc1ccc2c(c1)[C@H]1C[C@H](CC(=O)NCc3ccc(Oc4ccccc4)cc3)O[C@H](CO)[C@H]1O2 | 7.43% (inactive)
61 | CCN(CC)c1ccc(C(=O)OCC(=O)c2ccco2)cc1 | 69.5% (active)
62 | C[C@@H]1CN([C@H](C)CO)C(=O)c2cc(C#CC3(O)CCCC3)cnc2O[C@H]1CN(C)C(=O)C1CCC1 | 2.77% (inactive)
63 | COC(=O)c1ccc(OC(=O)c2cnccn2)cc1 | 2.58% (inactive)

Row | Structure (SMILES) | reporter increase
64 | CN1CCN(C(=O)C[C@@H]2C[C@H]3c4cc(NC(=O)NC5CCCC5)ccc4O[C@H]3[C@H](CO)O2)CC1 | 0.154% (inactive)
65 | Cc1cc(C)c(C)c(S(=O)(=O)N2CCN(C(=O)c3ccc4c(=O)n5c(nc4c3)CCC5)CC2)c1C | -1.07% (inactive)
66 | CCN1C(=O)/C(=C2\SC(N3CCCCC3)=NC2=O)c2ccccc21 | 65% (active)
67 | Cc1c(C(N)=O)sc2ncn(CCOc3ccccc3)c(=O)c12 | 16.1% (inactive)
68 | COc1ccc(C(=O)C2CCCN(C(=O)c3cc(C)on3)C2)cc1F (stereo not drawn) | -6.1% (inactive)
69 | CC1(C(=O)Nc2cccc(Oc3ccccc3)c2)CCN1Cc1ccccc1Cl (stereo not drawn) | -0.493% (inactive)
70 | CC(C)(C)NC(=O)NC(=O)COC(=O)CCC1CCCCC1 | -5.79% (inactive)
71 | CCc1nnc(NC(=O)c2cc(S(=O)(=O)N3CCCCC3)ccc2C)s1 | 8.45% (inactive)
72 | O=C(C[C@H]1CC[C@@H]2[C@H](COC[C@@H](O)CN2Cc2cc(F)cc(F)c2)O1)NC1CCC1 | 2.1% (inactive)
73 | COc1cccc(CNc2nc3nc4c(c(=O)n3[nH]2)CCC4)c1 | -1.38% (inactive)
74 | COCC(=O)Nc1ccc2c(c1)C(=O)N(C)[C@@H]1CC[C@H](CC(=O)NCC3CC3)O[C@@H]1CO2 | -2.01% (inactive)
75 | Cc1ccccc1CSc1nnc(-c2cccnc2)n1N | 17.5% (inactive)
76 | CO[C@H]1CN(C)C(=O)c2cc(NC(=O)c3cc(C)on3)ccc2OC[C@H](C)N(C(C)=O)C[C@H]1C | 0.72% (inactive)
77 | COc1ccc(NC(=O)N[C@H]2CC[C@@H](CCNS(=O)(=O)c3cccc(Cl)c3)O[C@H]2CO)cc1 | 1.55% (inactive)
78 | CCS(=O)(=O)n1nc(-c2ccc(OC)cc2)nc1SC | 55.7% (active)
79 | Cc1csc(NC(=O)CN2CCCCCC2)n1 | -1.61% (inactive)
80 | Cc1ccccc1OCC(=O)Nc1ccc2c(c1)ncn2C | 68.1% (active)
81 | O=C(NC1CCCCCC1)C1CCN(C(=O)c2ccc(Cl)cc2)CC1 | 1.61% (inactive)
82 | O=C(C[C@@H]1CC[C@H]2[C@@H](COC[C@H](O)CN2S(=O)(=O)c2ccc(F)cc2)O1)N[C@H]1CCN(Cc2ccccc2)C1 | 5.45% (inactive)
83 | O=S(=O)(c1cccs1)N1CCc2ccccc2C1 | -5.9% (inactive)
